# ChEMBL document CHEMBL4513216, “Probing the Open Global Health Chemical Diversity Library for Multistage-Active Starting Points for Next-Generation Antimalarials” (ACS Infect Dis, 2020)
# Among all 69,000 compounds or so, about 8,600 (12%) showed an effect of 50% or more. Many of the other results were omitted from the sample, so strong results are more common in it than they were.
# Tested on: Plasmodium berghei
# Assay: Screen against P. berghei liver stage (PbLuc), transformed with Luciferase, at 10uM
# Format: functional, HepG2
# Conditions: tested at 10 uM
row,SMILES,INHIBITION
1,CCNc1ncc(C(=O)N(C)Cc2nc3ccccc3n2C)cn1,16.2%
2,Cc1cc(NCCO)nc(-c2ccccc2O)n1,-16%
3,COc1ccc(C[C@H]2CN(C3CCOCC3)CC[C@@H]2OCC2CC2)cc1,29.7%
4,CC(=O)N1CCC[C@H]1C(=O)NCCCN(C(C)C)S(C)(=O)=O,25.4%
5,Cc1cnn(CC2CN(CCCS(C)(=O)=O)CCO2)c1 (stereo not drawn),-12.1%
6,O=C(CSC1=NS(=O)(=O)c2cc(F)ccc2N1)Nc1ccc(Cl)c(Cl)c1,57.3%
7,CCN1CC2(CC1=O)CN(C(=O)COC)CCN(S(C)(=O)=O)C2 (stereo not drawn),63%
8,CCc1[nH]c2c(CNc3cnccn3)cc(F)cc2c1C,56.3%
9,Cc1cccc(CN2CCc3[nH]nc(C(=O)N4CCNC(=O)C4)c3C2)n1,49.7%
10,COCCC1COC2(CCN(C(=O)Cc3ccccc3)CC2)C1 (stereo not drawn),28.7%
11,COCCN1CCCC1c1nccnc1Nc1ncc(C)s1 (stereo not drawn),8.53%
12,CN(C)Cc1cncc2c1CCN(CC(=O)N(C)C)C2,72%
13,Cc1noc2nc3c(c(C(=O)/N=c4\[nH]nc(C(C)C)s4)c12)CCC3,38%
14,CC1(c2ncc(CN3CCN(c4ncccn4)CC3)cn2)CCCCO1 (stereo not drawn),23.15%
15,CC(C)C1CCN(C(=O)NCC(=O)N(C)CC(F)(F)F)CC1,34.2%
16,Cc1ccc(NC(=O)N2CC(C(=O)NC(C)C)C3(CCOCC3)C2)cc1 (stereo not drawn),80%
17,O=C(Nc1nncs1)NC1CCCc2c1cnn2CCO (stereo not drawn),21.7%
18,Cc1cc(C)c2c(C(=O)N(C)C)cc(-c3cnc(N)nc3)nc2c1,5.91%
19,CC(C)NC(=O)C1CCC2(CCN(c3ncccn3)CC2)CO1 (stereo not drawn),15.7%
20,Cc1ccc(NCCCNC(=O)C2CCCN(Cc3ccco3)C2)nc1 (stereo not drawn),75.1%
21,CNC(=O)Cc1ccccc1NC(=O)C1CCCC1,42.6%
22,CCOc1cc(Cl)ccc1CNC(=O)c1ccc(=O)n(C)c1,39.3%
23,Cc1nn(C)c(C)c1C1CCCN1Cc1nnc(C2CC2)n1C (stereo not drawn),50.5%
24,Cc1cccc(-n2cnnc2CCCN2CCOCC2)c1,34.4%
25,Fc1ccc2c(C3=CCN(Cc4nnc(C5CCC5)o4)CC3)c[nH]c2c1,34.6%
26,CN(C)CC(=O)N1C[C@@H]2CC[C@H](Oc3ccccc3Cl)[C@@H]2C1,37.5%
27,Cn1ccnc1CN1CCCN(C(=O)CC(C2CC2)C2CC2)CC1,50.3%

row,SMILES,INHIBITION
1,CCc1noc(CN2CCCC2c2noc(C3CC3)n2)n1 (stereo not drawn),27.4%
2,Cc1nn(C)c(C)c1CCC(=O)N1CCCC(n2cncn2)C1 (stereo not drawn),27.6%
3,CS(=O)(=O)N[C@@H]1CCN(Cc2cccs2)[C@H]1Cc1cccnc1,-21.4%
4,Cc1ccc(C(=O)O)c(N2CC(C)(C)[C@@](C)(O)C2)n1,16.2%
5,Cn1nccc1-c1nc2c(cc1C(=O)O)CCN(C(=O)C1CC1)CC2,72.3%
6,CC(C)NC(=O)[C@@H]1C[C@H](N)CN1C(=O)C1(c2ccc(Cl)cc2)CCC1,41.5%
7,CC(C)Nc1nc2c(c(NC3CC3)n1)CN(C(=O)c1ccncc1)CC2,5.36%
8,COc1ccccc1CNc1c(N2CCN(C(C)=O)CC2)c(=O)c1=O,-19.2%
9,Cc1nc(C2CCCNC2)nc2c1CCCN2Cc1ccccn1 (stereo not drawn),11.8%
10,O=C(CC1CCCC1)N1CC[C@H]2[C@H]1CCN2c1nncs1,43.8%
11,Cc1nccc(NCc2cc3n(n2)CCCN(S(C)(=O)=O)C3)n1,24.9%
12,NC1(CN2CCOCC2)CCCCC1,8.12%
13,COc1ncccc1CNCc1c(C(C)C)nn(C)c1Cl,21.7%
14,c1cc2c(cc1CN1C[C@@H]3COC[C@@H](N4CCCC4)[C@@H]3C1)OCO2,39.4%
15,O=C(NCC1CCCO1)c1cc(-c2ccncc2)c2cnccc2n1 (stereo not drawn),-3.02%
16,CCN1CC(C(=O)NCc2cccnc2-n2cccn2)CC1=O (stereo not drawn),-10.1%
17,CCc1nn(C)c(Cl)c1CN1CCN(c2ccc(Cl)nn2)CC1,66.6%
18,CCn1nc2ccc(S(=O)(=O)N3CCSCC3)cn2c1=O,7.92%
19,CN(C)c1nccc(-c2c[nH][nH]c2=O)n1,42.6%
20,Cc1cnn(CC2CCCCN2C(=O)c2cccnc2N(C)C)c1 (stereo not drawn),15.5%
21,O=C(c1ccccc1F)N1CCN(CCCn2cncn2)CC1,32.3%
22,c1cc(CNCc2cccc3c2OCCO3)cc(Cn2cncn2)c1,-8.41%
23,Cc1ncc(Cl)c(C(=O)N2CCCC(n3nc(C)nc3C)C2)n1 (stereo not drawn),17.265%
24,CN(C)C(=O)COC1COC2(CCN(S(C)(=O)=O)CC2)C1 (stereo not drawn),37%
25,CCN(CC)C(=O)Cn1c(=O)n(Cc2ccco2)c2ncccc21,51.5%
26,CC(c1nccs1)N(C)S(=O)(=O)NCc1ccccc1 (stereo not drawn),-1.6%
